Compound activity as filed in PubChem.
PostGolgi yeast: growth inhibition of a yeast mutant, post-Golgi transport screen; inhibition, % at 10 µM; AID 739; actives 0.9% (n = 98,000); post-Golgi transport phenotypic cell assay;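 note: yeast cells grown in 1536-well plates; yeast grown about 18 h at 30C before absorbance read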
CYP2C9 inh: blocks human cytochrome P450 2C9; AID 777; actives 20% (n = 96,000); CYP2C9 Supersomes, luciferin-H conversion, luminescence; P11712; inhibition, % at 5 µM;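 active = blocking of liver enzyme CYP2C9 beyond about 50% at 5 µM, limit read from the data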
Target sequence (P11712 whole entry, looked up): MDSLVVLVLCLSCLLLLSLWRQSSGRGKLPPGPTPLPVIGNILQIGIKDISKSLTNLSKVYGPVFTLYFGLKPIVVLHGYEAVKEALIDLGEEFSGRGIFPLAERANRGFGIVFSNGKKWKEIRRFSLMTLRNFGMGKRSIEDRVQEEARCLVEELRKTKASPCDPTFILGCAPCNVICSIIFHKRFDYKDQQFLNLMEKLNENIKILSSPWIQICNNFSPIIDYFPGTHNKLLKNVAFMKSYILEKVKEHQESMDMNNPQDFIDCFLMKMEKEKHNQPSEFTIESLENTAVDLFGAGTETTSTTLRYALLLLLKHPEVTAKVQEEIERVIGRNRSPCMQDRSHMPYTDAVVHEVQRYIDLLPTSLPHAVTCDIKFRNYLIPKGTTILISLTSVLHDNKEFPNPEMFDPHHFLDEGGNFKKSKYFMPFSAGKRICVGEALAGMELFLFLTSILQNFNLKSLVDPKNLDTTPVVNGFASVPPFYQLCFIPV
CYP2C19 inh: human CYP2C19 inhibition. actives 21% (n = 96,000). inhibition, % at 5 µM. AID 778. CYP2C19 Supersomes, luciferin-H EGE luminescence, 30 min. P33261;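 active = CYP2C19 inhibition above a set limit at 5 µM in the primary screen, cut at about 50% in these data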;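 note: plate controls were negative control wells for no effect and 2.5 mM tranylcypromine positive control for full effect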
PostGolgi ctrl: inhibits growth of the yeast control strain | inhibition, % at 10 µM | actives 5% (n = 98,000) | AID 738 | efflux-deficient yeast background strain, growth absorbance A615, 16 h
CYP2C19 activ: cytochrome P450 2C19 (human) activation; P33261; recombinant CYP2C19, luciferin-H EGE luminescence; active compounds read high; 0 = fully inhibited enzyme, 1 = untreated enzyme; activation factor at 5 µM; 96,000 tested, under 10 active;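 active = activation factor of at least 2 at 5 µM in the primary screen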;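 note: 0 = wells with 2.5 mM tranylcypromine and 1 = vehicle-only wells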
CYP2C9 activ: activators of human CYP2C9 | actives 1.4% (n = 96,000) | activation factor at 5 µM | P11712 | recombinant CYP2C9, luciferin-H conversion, luminescence; active compounds read high; factor 1 = untreated enzyme, 0 = blocked;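 active = activation factor of 2 or more for CYP2C9 at a 5 µM dose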;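 note: 0 = sulfaphenazole-blocked wells and 1 = vehicle-only wells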
* hit, by the source's call; / = no result given. The list is not random: actives were taken first. Their share in the collection is about 32%. Cut-off read from the data, not from the text of the source, unless noted: active = inhibition above about 30%; inactive = the rest.

SMILES	PostGolgi yeast	CYP2C9 inh	CYP2C19 inh	PostGolgi ctrl	CYP2C19 activ	CYP2C9 activ
Cc1ccc(-n2c(-c3cc(C)n(C)n3)n[nH]c2=S)cc1	-9	16	13	10	0.9	0.8
Cc1ccc(S(=O)(=O)N2CCOCC2)cc1C(=O)NCc1cn2ccsc2n1	3	-2	-2	-2	1	1
COCc1cc(C)nc2sc(C(=O)OC(C)C)c(N)c12	4	72*	85*	-4	0.2	0.3
CC1CCN(c2nc3ccc(C(=O)N4CCN(Cc5ccc6c(c5)OCO6)CC4)cc3s2)CC1	10	90*	94*	41*	0.1	0.1
CCCn1c(Cc2ccccc2)nnc1SCC(=O)N1CCOCC1	6	-1	0	30*	1	1
COc1ccc(-c2cc(-c3ccc(Br)cc3)nc3ncnn23)cc1OC	19	55*	-16	8	1.2	0.5
COc1nc(NS(=O)(=O)c2ccc(C)cc2)nc(C)c1Cl	-4	71*	68*	11	0.3	0.3
Cc1noc(C)c1CSc1nc2sc3c(c2c(=O)n1C)CCCC3	0	40	19	40*	0.8	0.6
N#CC(c1ccccc1)c1ccc2c(C(F)(F)F)cc(C(F)(F)F)nc2n1 (stereo unspecified)	5	16	-5	51*	1.1	0.8
Cc1sc(NC(=O)c2ccco2)c(C(c2ccncc2)N2CCOCC2)c1C (stereo unspecified)	-4	81*	67*	33*	0.3	0.2
COc1ccc(S(=O)(=O)NCCc2ccccc2)cc1	-4	22	95*	4	0	0.8
CCCOC(=O)c1ccc(OCC(O)Cn2c(C)nc3ccccc32)cc1 (stereo unspecified)	3	48	22	10	0.8	0.5
CCOc1cc(CN2CCSCC2)ccc1O	-9	-17	0	0	1	1.2
COC(=O)c1c(NC(=O)c2ccco2)sc2c1C(C(=O)OC)CC2 (stereo unspecified)	5	62*	34	10	0.7	0.4
Cc1ccc(-c2c3c(=O)n(C)c(=O)n(C)c3cn2N2CCOCC2)cc1	-2	33	2	51*	1	0.7
CC1CCCN(S(=O)(=O)c2ccc(NC(=O)c3cccc(-n4cnnn4)c3)cc2)C1 (stereo unspecified)	11	31	18	5	0.8	0.7
O=C(NCc1ccco1)C1CC(=O)N(CCc2ccccc2)C1 (stereo unspecified)	-4	-3	8	-2	0.9	1
CCCOc1ccc(NC(=O)CC2C(=O)N(CC)C(=S)N2Cc2cccs2)cc1 (stereo unspecified)	-5	52*	82*	14	0.2	0.5
COc1ccc2nc3c(cc2c1)c(NC(=O)c1cccs1)nn3CC(C)C	10	93*	78*	37*	0.2	0.1
Cc1ccccc1NC1=C(Cl)C(=O)OC1NC(=O)c1ccccc1 (stereo unspecified)	-10	72*	61*	12	0.4	0.3
CCS(=O)(=O)N1CCC(C(=O)NCc2cccc(OC)c2)CC1	-4	-1	-4	-12	1	1
Cc1cccc(CS(=O)(=O)Cc2ccc(C(=O)NCCCN3CCCC3)o2)c1	33*	25	11	-9	0.9	0.8
O=C(CCN1C(=O)c2ccccc2S1(=O)=O)Nc1nc2c(s1)CCCC2	-2	88*	84*	10	0.2	0.1
COc1ccccc1NC(=O)N(Cc1ccco1)Cc1cc2cccc(C)c2[nH]c1=O	-3	82*	90*	37*	0.1	0.2
NC(=O)C1CCN(S(=O)(=O)c2cccc(S(=O)(=O)N3CCCCC3)c2)CC1	0	36	14	-4	0.9	0.6
SMILES	PostGolgi yeast	CYP2C9 inh	CYP2C19 inh	PostGolgi ctrl	CYP2C19 activ	CYP2C9 activ
CCCCCn1c(SCCN2CCOCC2)nc2c1c(=O)[nH]c(=O)n2C	-2	35	-4	10	1	0.7
COc1ccccc1NC(=O)CN1CCN(c2ccccc2F)CC1	-3	66*	88*	10	0.1	0.3
CC(C)(C)C(=O)OCCn1c(=O)c2cc3c(=O)n(CCOC(=O)C(C)(C)C)c(=O)c3cc2c1=O	-3	6	-9	-4	1.1	0.9
O=C1Nc2cc(Cl)cnc2N2CCCC12 (stereo unspecified)	1	83*	46	17	0.5	0.2
Cc1nc(NS(=O)(=O)c2ccccc2C)c2c3c(sc2n1)CCC3	0	26	2	47*	1	0.7
CC(C)CC(=O)Nc1ccc(N2CCOCC2)cc1	1	-6	7	4	0.9	1.1
O=C(CCCCCN1C(=O)c2ccccc2C1=O)Nc1ccc2c(c1)OCCO2	2	76*	71*	-3	0.3	0.2
O=C(c1cnsn1)N1CCN(c2ccccc2)CC1	12	14	32	-14	0.7	0.9
COc1ccc(CC(C(=O)Nc2cc(C)ccc2C)/C(N)=N/O)cc1 (stereo unspecified)	-6	0	40	3	0.6	1
Cc1cc(N(C)Cc2ccccc2)nc(-c2ccccc2)n1	-4	80*	96*	6	0	0.2
Cc1ccc(NC(=O)c2ccc3c(c2)OCCO3)cc1	-2	14	7	2	0.9	0.9
C1=C(CCNCC2CC2)CCCC1	-1	-56	54*	5	0.5	1.6
COc1ccc(N2CCN(C(=O)Nc3ccc(S(=O)(=O)N(C)C)cc3)CC2)cc1	-2	-2	2	-10	1	1
O=C1CCCN1CCC1CCN(C2CC(=O)N(c3ccc(Cl)cc3)C2=O)CC1 (stereo unspecified)	-8	-30	-18	-9	1.2	1.3
Cc1ccc(-n2nc(C)c3c2OC(N)=C(C#N)C3c2ccco2)cc1 (stereo unspecified)	-2	37	18	25	0.8	0.6
CCc1ccc(C(=O)COC(=O)c2ccc(-c3nnc(-c4ccccc4)o3)cc2)cc1	-1	-8	64*	10	0.4	1.1
Cc1ccc(-c2noc(CN(C(=O)c3cccc(Br)c3)C(C)C)n2)cc1	5	87*	82*	27	0.2	0.1
